The supplement of paper PMC10849652
About 8,800 targets were measured; listed, in parts, are those with a hit and a random draw of the rest. About 0.5% of all pairs of compound and target were hits.

Columns and labels:
Assay in all cases: log2 fold change, soluble protein after heating vs DMSO (PISA); higher = thermal stabilisation; K562 lysate, 10 uM; active = over 0.2 and 3.5 SD of the protein, either way, in both replicates (recomputed)
[1] = compound: C1=CC=C(C=C1)[C@H](COC2=CC3=C(C=C2)NC(=O)N3)NC(=O)C4=CC=CN(C4=O)CC5=CC(=C(C=C5)F)F
In short: (§1)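 K562 pellets were dounce-homogenised in PBS pH 7.4 with 1 mM MgCl2, and the crude extract at 1 mg/mL protein was treated with 10 μM compound for 30 min. Aliquots were heated for 3 min across 48°C-58°C, pooled, and brought to 0.5% NP-40 at 4°C; soluble protein was the supernatant after 21,000xg for 90 min. Soluble protein was quantified by TMTpro 16plex LC-MS/MS with channel sums equalised, and reported as log2 fold change in thermal stability against DMSO controls, with values from duplicates.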

[2] = compound: CC1=C(SC2=C1C(=N[C@H](C3=NN=C(N32)C)CC(=O)N)C4=CC=C(C=C4)Cl)C
In short: as §1

[3] = compound: CC1=C2C(=CC=C1)N=C(N(C2=O)C3=CC=CC=C3C)CN4C=NC5=C(N=CN=C54)N
In short: as §1

[4] = compound: Cc1sc2c(c1C)C(c1ccc(Cl)cc1)=N[C@@H](CC(=O)OC(C)(C)C)c1nnc(C)n1-2
In short: as §1

[5] = compound: c1ccc([C@@H]2C[C@H]2NC2CCNCC2)cc1
In short: as §1

Chain of UniProt O75367 (O75367 whole entry, looked up): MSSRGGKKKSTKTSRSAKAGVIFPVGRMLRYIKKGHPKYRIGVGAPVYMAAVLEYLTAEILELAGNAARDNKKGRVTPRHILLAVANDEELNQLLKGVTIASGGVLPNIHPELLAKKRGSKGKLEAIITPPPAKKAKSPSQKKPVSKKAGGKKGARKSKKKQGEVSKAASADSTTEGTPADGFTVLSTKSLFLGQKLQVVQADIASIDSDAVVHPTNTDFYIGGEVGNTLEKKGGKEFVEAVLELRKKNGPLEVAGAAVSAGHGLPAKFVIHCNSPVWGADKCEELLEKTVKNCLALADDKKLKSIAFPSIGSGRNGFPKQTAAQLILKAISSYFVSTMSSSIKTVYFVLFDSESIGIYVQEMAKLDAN
Chain of UniProt Q9NSC5 (Q9NSC5 whole entry, looked up): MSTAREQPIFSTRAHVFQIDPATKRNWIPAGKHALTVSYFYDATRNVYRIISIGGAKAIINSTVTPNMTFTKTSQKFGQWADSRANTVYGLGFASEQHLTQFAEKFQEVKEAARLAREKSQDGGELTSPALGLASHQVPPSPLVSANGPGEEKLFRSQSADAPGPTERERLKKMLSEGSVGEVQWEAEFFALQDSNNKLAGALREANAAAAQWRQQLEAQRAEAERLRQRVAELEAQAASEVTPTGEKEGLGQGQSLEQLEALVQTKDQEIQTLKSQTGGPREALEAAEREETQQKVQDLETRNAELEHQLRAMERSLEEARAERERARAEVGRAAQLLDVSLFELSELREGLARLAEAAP
Chain of UniProt Q27J81 (Q27J81 whole entry, looked up): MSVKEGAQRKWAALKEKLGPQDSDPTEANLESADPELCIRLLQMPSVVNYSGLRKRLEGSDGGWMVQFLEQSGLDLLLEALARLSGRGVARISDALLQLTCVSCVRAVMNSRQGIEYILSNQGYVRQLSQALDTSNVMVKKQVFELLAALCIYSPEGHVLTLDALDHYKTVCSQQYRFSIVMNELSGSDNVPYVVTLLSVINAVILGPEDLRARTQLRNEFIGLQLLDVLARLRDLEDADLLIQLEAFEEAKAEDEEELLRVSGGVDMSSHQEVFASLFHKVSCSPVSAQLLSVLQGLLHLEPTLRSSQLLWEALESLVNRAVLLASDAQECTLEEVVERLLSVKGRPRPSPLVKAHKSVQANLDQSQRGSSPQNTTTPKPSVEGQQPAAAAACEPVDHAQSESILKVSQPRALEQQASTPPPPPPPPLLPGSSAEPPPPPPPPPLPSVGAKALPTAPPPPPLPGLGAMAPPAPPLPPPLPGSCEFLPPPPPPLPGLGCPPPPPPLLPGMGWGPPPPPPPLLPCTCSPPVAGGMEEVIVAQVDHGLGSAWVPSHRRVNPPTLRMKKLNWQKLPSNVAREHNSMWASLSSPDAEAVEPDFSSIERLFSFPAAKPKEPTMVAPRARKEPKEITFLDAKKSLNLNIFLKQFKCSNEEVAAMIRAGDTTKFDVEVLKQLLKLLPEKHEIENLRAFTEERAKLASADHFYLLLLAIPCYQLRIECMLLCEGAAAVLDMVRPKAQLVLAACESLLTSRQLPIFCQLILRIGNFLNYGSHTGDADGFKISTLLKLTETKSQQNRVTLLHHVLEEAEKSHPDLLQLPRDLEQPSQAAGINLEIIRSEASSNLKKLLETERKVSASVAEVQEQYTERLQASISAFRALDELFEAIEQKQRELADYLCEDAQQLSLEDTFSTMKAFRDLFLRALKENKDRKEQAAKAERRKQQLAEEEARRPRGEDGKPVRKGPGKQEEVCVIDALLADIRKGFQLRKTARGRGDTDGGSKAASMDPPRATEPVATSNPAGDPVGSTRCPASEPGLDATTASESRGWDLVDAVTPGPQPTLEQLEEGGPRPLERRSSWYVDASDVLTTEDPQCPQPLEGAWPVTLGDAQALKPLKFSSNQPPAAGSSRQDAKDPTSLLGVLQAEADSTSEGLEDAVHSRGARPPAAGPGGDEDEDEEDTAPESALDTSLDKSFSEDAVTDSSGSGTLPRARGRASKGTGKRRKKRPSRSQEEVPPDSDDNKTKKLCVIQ
Chain of UniProt Q96EW2 (Q96EW2 whole entry, looked up): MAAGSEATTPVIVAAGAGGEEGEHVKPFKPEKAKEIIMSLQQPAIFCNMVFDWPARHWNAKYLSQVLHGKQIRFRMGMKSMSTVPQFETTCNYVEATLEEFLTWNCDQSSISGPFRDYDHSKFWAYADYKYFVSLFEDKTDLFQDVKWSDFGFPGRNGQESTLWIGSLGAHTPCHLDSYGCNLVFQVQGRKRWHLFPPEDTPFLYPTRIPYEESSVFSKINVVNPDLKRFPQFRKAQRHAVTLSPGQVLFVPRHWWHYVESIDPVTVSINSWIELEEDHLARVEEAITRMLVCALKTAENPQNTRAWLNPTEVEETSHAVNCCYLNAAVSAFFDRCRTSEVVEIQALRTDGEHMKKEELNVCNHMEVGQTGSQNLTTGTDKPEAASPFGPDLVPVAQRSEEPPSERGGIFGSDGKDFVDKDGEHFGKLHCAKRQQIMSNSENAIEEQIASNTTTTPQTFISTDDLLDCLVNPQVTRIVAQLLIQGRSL
Chain of UniProt P49841 (P49841 whole entry, looked up): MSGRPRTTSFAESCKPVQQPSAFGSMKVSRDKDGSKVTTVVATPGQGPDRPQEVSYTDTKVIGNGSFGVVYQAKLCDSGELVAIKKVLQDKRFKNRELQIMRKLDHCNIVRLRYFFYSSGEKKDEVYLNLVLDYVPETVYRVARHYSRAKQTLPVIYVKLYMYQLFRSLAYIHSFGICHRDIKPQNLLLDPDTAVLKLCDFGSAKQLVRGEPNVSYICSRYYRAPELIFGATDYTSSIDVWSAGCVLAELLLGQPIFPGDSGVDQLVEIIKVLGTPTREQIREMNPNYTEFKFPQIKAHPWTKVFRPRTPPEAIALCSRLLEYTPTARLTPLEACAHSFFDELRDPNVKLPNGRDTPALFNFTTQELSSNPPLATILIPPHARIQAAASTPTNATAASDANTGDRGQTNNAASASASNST
Chain of UniProt Q9Y4H2 (Q9Y4H2 whole entry, looked up): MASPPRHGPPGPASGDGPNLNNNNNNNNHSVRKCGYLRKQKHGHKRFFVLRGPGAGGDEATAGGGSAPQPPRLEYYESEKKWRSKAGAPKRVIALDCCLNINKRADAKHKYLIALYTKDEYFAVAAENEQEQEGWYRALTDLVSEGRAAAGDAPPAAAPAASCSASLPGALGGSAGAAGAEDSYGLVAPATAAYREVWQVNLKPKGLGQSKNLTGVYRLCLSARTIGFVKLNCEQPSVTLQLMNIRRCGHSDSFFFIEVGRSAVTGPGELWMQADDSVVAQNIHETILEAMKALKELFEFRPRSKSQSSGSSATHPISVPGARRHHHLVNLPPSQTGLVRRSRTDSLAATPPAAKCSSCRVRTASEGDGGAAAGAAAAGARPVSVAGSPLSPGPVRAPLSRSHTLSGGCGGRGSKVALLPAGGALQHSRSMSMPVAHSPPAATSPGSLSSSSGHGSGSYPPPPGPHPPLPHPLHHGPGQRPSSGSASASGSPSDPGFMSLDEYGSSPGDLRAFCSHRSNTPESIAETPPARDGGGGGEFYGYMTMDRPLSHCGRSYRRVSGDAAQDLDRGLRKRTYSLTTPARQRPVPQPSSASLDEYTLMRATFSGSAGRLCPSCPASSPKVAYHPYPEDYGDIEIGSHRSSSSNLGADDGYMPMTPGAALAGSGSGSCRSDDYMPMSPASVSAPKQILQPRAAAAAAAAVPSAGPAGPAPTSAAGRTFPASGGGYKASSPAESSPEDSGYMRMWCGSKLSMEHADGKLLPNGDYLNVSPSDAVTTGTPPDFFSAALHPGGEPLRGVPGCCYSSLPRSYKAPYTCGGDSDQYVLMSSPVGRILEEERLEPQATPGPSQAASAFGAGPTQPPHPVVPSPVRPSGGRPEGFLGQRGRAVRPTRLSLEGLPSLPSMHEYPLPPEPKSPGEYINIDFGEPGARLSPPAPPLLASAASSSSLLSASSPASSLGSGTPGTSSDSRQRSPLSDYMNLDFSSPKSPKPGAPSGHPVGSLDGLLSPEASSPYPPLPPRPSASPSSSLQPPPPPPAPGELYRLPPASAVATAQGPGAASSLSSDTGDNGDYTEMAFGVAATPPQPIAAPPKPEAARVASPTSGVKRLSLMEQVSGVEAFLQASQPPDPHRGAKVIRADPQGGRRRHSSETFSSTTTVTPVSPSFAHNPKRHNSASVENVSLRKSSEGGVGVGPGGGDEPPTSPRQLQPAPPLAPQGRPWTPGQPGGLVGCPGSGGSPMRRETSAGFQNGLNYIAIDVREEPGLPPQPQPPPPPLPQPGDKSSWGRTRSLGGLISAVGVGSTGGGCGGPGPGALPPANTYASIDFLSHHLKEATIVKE
Chain of UniProt P52655 (P52655 whole entry, looked up): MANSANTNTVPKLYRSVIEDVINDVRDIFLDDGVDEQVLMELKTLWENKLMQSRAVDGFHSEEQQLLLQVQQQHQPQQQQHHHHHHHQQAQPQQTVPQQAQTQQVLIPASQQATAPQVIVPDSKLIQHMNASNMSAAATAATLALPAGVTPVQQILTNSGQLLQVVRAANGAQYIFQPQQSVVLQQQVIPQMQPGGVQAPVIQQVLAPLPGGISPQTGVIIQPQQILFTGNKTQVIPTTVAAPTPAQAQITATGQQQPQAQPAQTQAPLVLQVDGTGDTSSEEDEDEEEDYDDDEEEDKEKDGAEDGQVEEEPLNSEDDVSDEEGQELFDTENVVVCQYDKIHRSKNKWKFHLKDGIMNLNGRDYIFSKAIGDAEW

Row | Target | log2 fold change [1] | log2 fold change [2] | log2 fold change [3] | log2 fold change [4] | log2 fold change [5]
1 | GTF2A1 (UniProt P52655) | 0.025 (inactive) | -0.033 (inactive) | -0.01 (inactive) | -0.057 (inactive) | 0.202 (inactive)
2 | HSPBAP1 (UniProt Q96EW2) | 0.069 (inactive) | -0.022 (inactive) | – | 0.065 (inactive) | 0.006 (inactive)
3 | H2AFY (UniProt O75367) | -0.035 (inactive) | 0.045 (inactive) | 0.026 (inactive) | 0.296 (active) | -0.045 (inactive)
4 | KDM1A (UniProt O60341) | 0.007 (inactive) | -0.004 (inactive) | 0.018 (inactive) | 0.009 (inactive) | 0.817 (active)
5 | GSK3B isoform 2 (UniProt P49841) | 0.036 (inactive) | -0.003 (inactive) | -0.042 (inactive) | 0.029 (inactive) | -0.074 (inactive)
6 | INF2 (UniProt Q27J81) | 0.016 (inactive) | 0.017 (inactive) | 0.015 (inactive) | -0.014 (inactive) | -0.06 (inactive)
7 | IRS2 (UniProt Q9Y4H2) | -0.091 (inactive) | 0.246 (inactive) | – | -0.129 (inactive) | -0.354 (inactive)
8 | HNRNPUL1 (UniProt M0R247) | 0.059 (inactive) | -0.014 (inactive) | – | – | -0.044 (inactive)
9 | HOMER3 (UniProt Q9NSC5) | 0.072 (inactive) | -0.276 (inactive) | – | – | 0 (inactive)
